Common to all, as to type: functional
The target in assay [1] is Solute carrier family 2, facilitated glucose transporter member 1 (Homo sapiens) (UniProt P11166). Nature of the assay: ST_JUDE_LEISH: Cytotoxicity at 2uM final concentration against transgenic Leishmania Mexicana promastigotes LmGLUT1 that are glucose transport deficient and complemented with the human glucose transporter GLUT1. Activity is measured by DNA content using SYBR green in vitro.

Assay [2] addresses Hexose transporter 1 (Plasmodium falciparum) (UniProt O97467). Kind of assay: ST_JUDE_LEISH: Cytotoxicity at 2uM final concentration against transgenic Leishmania Mexicana promastigotes LmPfHT that are glucose transport deficient and complemented with the Plasmodium falciparum hexose transporter. Activity is measured by DNA content using SYBR green in vitro.
Assay [3] deals with Glucose transporter (Leishmania mexicana) (UniProt O61059). Kind of assay: ST_JUDE_LEISH: Cytotoxicity at 2uM final concentration against transgenic Leishmania Mexicana promastigotes LmGT2 that are glucose transport deficient and complemented with the L. Mexicana glucose transporter 2. Activity is measured by DNA content using SYBR green in vitro.

In general, inhibition refers to the drop in the measured response relative to a control, in per cent.

Solute carrier family 2, facilitated glucose transporter member 1 (Homo sapiens), sequence (P11166 whole entry): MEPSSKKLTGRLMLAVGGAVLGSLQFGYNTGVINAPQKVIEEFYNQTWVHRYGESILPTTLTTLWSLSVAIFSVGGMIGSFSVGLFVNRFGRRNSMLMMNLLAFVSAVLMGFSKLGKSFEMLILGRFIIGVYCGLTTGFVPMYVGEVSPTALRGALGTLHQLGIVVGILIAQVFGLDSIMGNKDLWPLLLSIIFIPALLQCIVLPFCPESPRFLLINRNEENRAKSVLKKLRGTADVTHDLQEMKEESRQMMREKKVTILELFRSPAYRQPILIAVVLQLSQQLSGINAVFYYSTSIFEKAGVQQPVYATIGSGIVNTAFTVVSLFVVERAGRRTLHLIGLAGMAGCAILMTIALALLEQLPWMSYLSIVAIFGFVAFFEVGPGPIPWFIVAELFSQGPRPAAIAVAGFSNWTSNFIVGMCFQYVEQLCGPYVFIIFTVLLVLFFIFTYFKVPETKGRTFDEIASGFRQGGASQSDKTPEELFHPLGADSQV

For the molecule `CCNc1cc(C)nc(Nc2ccc(NC(=O)Cc3ccc(OC)cc3)cc2)n1`, the values for the inhibition in assay [1], in assay [2] and in assay [3] were 10.8%, 10.1% and 4.74%, respectively.

In the case of `CC(C)(C)c1ccc(NC(=O)c2cccc(CN3CCCN(Cc4cccc(C#N)c4)CC3)c2)cc1`, the inhibition in assay [1] was found to be 5.1%; in assay [2], 1.26%; in assay [3], 0.63%.

On to `Cc1cc(O)c(CN2CCN(Cc3cccs3)CC2)cc1C(C)C`, for which the inhibition is -0.44% in assay [1], 0.02% in assay [2] and 2.94% in assay [3].

Take `CCc1cn2c3c(cc(C(=O)N[C@@H](Cc4cccc(F)c4)[C@H](O)CNC4CCCCC4)cc13)N(C)S(=O)(=O)CC2`: the inhibition in assay [1] is -0.36%; in assay [2], -1.06%; in assay [3], -0.81%.

On to `Cc1ncccc1C(=O)Nc1cccc(-c2cccc(-c3nc4cc(C(F)(F)F)ccc4[nH]3)c2)c1`, for which the inhibition in assay [1] is 0.73%; in assay [2] it was 1.25%; in assay [3], -2.48%.

As to `COc1ccc2ncc(F)c(CCN3CC4CCCC4(CNCc4ccc5c(n4)NC(=O)CS5)C3)c2n1` (stereo unspecified), the inhibition in assay [1] amounted to 1.18%; in assay [2], 1.32%; in assay [3], 0.3%.

Consider `Nc1nc(N)c2c(ccn2Cc2cc3c(cc2Cl)OCO3)n1`, for which the inhibition in assay [1] is 4.12%; in assay [2], 2.86%; in assay [3] it was 10.5%.

`CCN(c1ccccc1)S(=O)(=O)c1ccc(NC(=O)c2cc(-c3cc(C)ccc3O)n[nH]2)cc1`: the inhibition in assay [1] is -1.82%; in assay [2], 5.38%; in assay [3] it was -1.84%.

For `CCN(CCS(C)(=O)=O)Cc1ccc(-c2ccc3ncnc(Nc4ccc(OCc5cccc(F)c5)c(Cl)c4)c3c2)o1`, the inhibition in assay [1] was 2.48%; in assay [2] it was 0.54%; in assay [3] it was -0.09%.

Take `CC(C)C[C@H](NC(=O)c1cccc(F)c1)C(=O)N[C@H](/C=N/NC(=O)c1ccccc1)CCc1ccccc1`: the figures for the inhibition in assay [1], in assay [2] and in assay [3] were -1.39%, 3.32% and 0.18%, respectively.

Consider `COc1ccc(Oc2ccccc2CNCC2CCN(CC3CCCCC3)CC2)cc1`, for which the values for the inhibition in assay [1], in assay [2] and in assay [3] were 6.31%, -1.98% and 2.13%, respectively.

As to `CC1CCN(CC[C@H]2CCCN2S(=O)(=O)c2cccc(NC(=O)c3cc4ccccc4s3)c2)CC1`, the inhibition in assay [1] came to 4.95%; in assay [2], 6.97%; in assay [3], 3.15%.

On to `Cc1ccccc1C1CCN(C2CCC(NC(=O)/C=C/c3cc(C(F)(F)F)ccc3F)CC2)CC1` (stereo unspecified), for which the inhibition in assay [1] was found to be 2.67%; in assay [2], 2.98%; in assay [3], 3.34%.

For `CCOc1c(CNCCCNc2cc(O)c3ccccc3n2)cc(I)cc1OC`, the inhibition is -0.3% in assay [1], -1.22% in assay [2] and 1.41% in assay [3].

Turning to `O=C(Nc1ccc(Cl)cc1)c1ccc(CN2CCCN(CC3CCCCC3)CC2)cc1`, the inhibition in assay [1] came to 4.77%; in assay [2], 7.11%; in assay [3], 5.54%.

Turning to `CN1CCN(CCc2ccc3nc(-c4csc(Cc5cc(Cl)ccc5OCc5ccccc5)n4)[nH]c3c2)CC1`, the values for the inhibition in assay [1], in assay [2] and in assay [3] were 0.84%, 2.08% and -1.4%, respectively.

Turning to `CCCCN1CCN(CCCNc2c3ccccc3nc3ccccc23)CC1`, the inhibition in assay [1] stood at 68%; in assay [2], 80%; in assay [3], 55.3%.

As for `CN1CCN(c2cccc(-c3nnc(-c4cccc(OCC(=O)NCc5ccc(C(F)(F)F)cc5)c4)o3)c2)CC1`, the figures for the inhibition in assay [1], in assay [2] and in assay [3] were 1.77%, 1.65% and 2.47%, respectively.

As to `CCC(C)NCc1c(O)ccc2c(CNC(C)CC)c(O)ccc12` (stereo unspecified), the inhibition in assay [1] was 2.24%; in assay [2], 3.63%; in assay [3], 2.13%.

Consider `O=C(Cc1ccc(NC(=O)c2ccc(O)c(-c3cccc([N+](=O)[O-])c3)c2)cc1)NCCN1CCCCC1`, for which the inhibition was -0.19% in assay [1], -1.26% in assay [2] and -0.03% in assay [3].

As for `CCN(CC)CCN(Cc1ccc(-c2ccc(C(F)(F)F)cc2)cc1)C(=O)Cn1c(SCc2ccc(F)cc2)nc(=O)c2sccc21`, the inhibition in assay [1] turned out to be 5.28%; in assay [2], 2.81%; in assay [3], 4.07%.

As for `O=S(=O)(NCCN1CCCC1)c1ccc(-c2ccc(CNCc3ccsc3)cc2)s1`, the values for the inhibition in assay [1], in assay [2] and in assay [3] were 10.5%, 7.66% and 4.76%, respectively.

On to `C[C@H]1CN(Cc2cccc(-c3cc(CNC(=O)c4cccc(CC5CCN(C)CC5)c4)ccc3F)c2)CCN1C`, for which the results for the inhibition in assay [1], in assay [2] and in assay [3] were 0.87%, 0.27% and -3.42%, respectively.

Consider `CCCc1cnc2nc(N)nc(N)c2c1C`, for which the inhibition is -2.96% in assay [1], -0.62% in assay [2] and 0.34% in assay [3].

Regarding `COc1ccc(Nc2nccc(NCC(O)c3ccc(C(F)(F)F)cc3)n2)cc1` (stereo unspecified), the inhibition was determined as 2.9% in assay [1], 5.27% in assay [2] and 2.61% in assay [3].

Turning to `Cc1cc(OCC(=O)Nc2ccc(-c3nc4ccccc4[nH]3)cc2)cc(C)c1Cl`, the values for the inhibition in assay [1], in assay [2] and in assay [3] were 0.45%, 2% and -0.9%, respectively.

Regarding `CO/C(=C\C=C\c1cc2cc(Cl)c(Cl)cc2[nH]1)C(=O)NCCCNCCN(C)c1ccccc1`, the inhibition was 4.77% in assay [1], 2.76% in assay [2] and 1.74% in assay [3].

For the molecule `Cc1cccc2nc(-c3ccc(-c4cccc(CNCCN5CCNCC5)c4)cc3)[nH]c12`, the inhibition was 9.94% in assay [1], 8.32% in assay [2] and 9.01% in assay [3].

Take `Cc1ccc(Cc2cnc(CN3CCCCC3)c(O)c2)cc1`: the inhibition in assay [1] was -1.22%; in assay [2], -2.99%; in assay [3], 0.07%.

In the case of `CS(=O)(=O)N(c1cccc(F)c1)c1cc(C(=O)N[C@@H](Cc2ccccc2)[C@H](O)CNCc2cccc(C(F)(F)F)c2)cc(N2CCCC2=O)c1`, the inhibition in assay [1] was -2.34%; in assay [2], -1.22%; in assay [3], -0.57%.

Consider `COc1ccc2ncc(F)c(CCN3CC(O)C(CNCc4ccc5oc(=O)ccc5c4)C3)c2n1` (stereo unspecified), for which the results for the inhibition in assay [1], in assay [2] and in assay [3] were 8.17%, 6.29% and 5.19%, respectively.

For the molecule `c1cn(CCCNc2ncc(-c3ccsc3)c(-c3nccs3)n2)cn1`, the inhibition in assay [1] is 11%; in assay [2], 10.1%; in assay [3], 9.4%.

Values taken from ChEMBL document CHEMBL3433997, “St. Jude Leishmania screening dataset” (2016).
